MARV entry inh – Marburg virus entry inhibition; Marburg virus pseudotyped entry inhibition, cell reporter; Potency, µM (top dose mostly 37.8 µM), inactives show top-dose activity change, negative = inhibition, actives largely listed as inhibitors; hit rate 1.8% among 300,000; AID 540276; calls by dose curve; tested in HEK293 cells; further: potency means the concentration at half of the fitted maximal effect
FMDV antiviral – blocks foot and mouth disease virus; FMDV antiviral cell-based qHTS; Potency, µM (titrated, usually from 57.9 µM), without a hit: at the highest dose activity change, negative = inhibition, hits mostly inhibitors; hit rate 1.2% among 410,000; calls by dose curve; tested in HEK293T cells; further: read-out not given here; potency means the concentration at half of the fitted maximal effect; nearly all actives have a fitted effect of over 45% in size
HCMV inh – inhibitors of human cytomegalovirus. hit rate 4.5% among 410,000. activity change, negative = inhibition, % at 57.5 µM. HFF cells, HCMV-luciferase reporter, 72 h; stronger effect = lower value; in the data active means activity change below about -60%; inconclusive means no clear call, values can overlap the other calls; inactive means above about -39%
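Luciferase read-out from HCMV-luciferase-infected HFFs (MOI 1 PFU/cell) 72 h post infection at 37C; compounds added after 16 h cell attachment; activity normalized between buffer-only basal and Salinomycin (10uM) inhibitor controls.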
HCV inh – blocks hepatitis C virus. Huh7.5.1 HCVcc-Cre infection, luciferase reporter, 44 h. Potency, µM (doses to about 41.8 µM), for inactives: top-dose activity change, negative = inhibition, usual class: inhibitors. hit rate 3.4% among 340,000; active means well fitted inhibition curve with a large enough effect; inconclusive means small, poorly fitted or top-dose-only effect, or another doubt; inactive means no such curve, though single readings can be large or run the other way; further: potency means the concentration at half of the fitted maximal effect
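Whole-lifecycle infectious HCVcc-Cre system; cells 1,000/well, compound then virus (~0.5 moi) added 4 h after plating, 44 h culture. Luciferase read 15 sec following 15 min substrate incubation, room temp.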
Lassa entry inh – Lassa virus entry inhibition; Lassa virus pseudotype entry inhibition, cell reporter; Potency, µM (doses to about 37.9 µM), for the others: at the highest dose activity change, negative = inhibition, usual class: inhibitors; hit rate 1.2% among 300,000; AID 540256; calls by dose curve; tested in HEK293 cells; further: potency means the concentration at half of the fitted maximal effect; nearly all actives have a fitted effect of over 50% in size
Active calls of the source: *; ? = inconclusive; nt = no result given; ! = repeats disagree; [ ] = dose if it differs, or a comment. Only some compounds are listed: those with a hit (about 7.9% of all), similar ones and a draw of the others. On the % scale 0 is the no-effect control and ±100 the full control effect.

SMILES	MARV entry inh	FMDV antiviral	HCMV inh	HCV inh	Lassa entry inh
CNC(=O)c1cccc(NC(=O)c2cc(-c3ccccc3)nc3c2cnn3C(C)C)c1	nt	?	-8	3.2µM*	nt
Cc1c(-n2c(SCC(=O)NC(C)C(C)C)nc3ccccc3c2=O)c(=O)n(-c2ccccc2)n1C (stereo unspecified)	?	-1%	-27	11%	0%[46.1 µM]
CCCN(CCC)C(=O)CC(c1ccccc1)c1cc(Br)ccc1O (stereo unspecified)	?	?	-21	?	2%
COc1ccc(C(=O)c2cn(Cc3ccc(C)cc3)c3cc4c(cc3c2=O)OCO4)cc1	?	-25%	-65*	nt	?
COc1cccc(CNC(=O)CCn2cccn2)c1	nt	-23%	14	nt	11%[46.1 µM]
COc1ccc(C2/C=C\CN(C(=O)OCC3c4ccccc4-c4ccccc43)CC(=O)N2Cc2cccc(F)c2)cc1 (stereo unspecified)	nt	-26%	-12	10µM*	nt
Cc1ccc(-c2c(C(=O)N3CCN(c4cccc(C)c4)C(C)C3)oc(=O)c3ccccc23)cc1 (stereo unspecified)	?	?	-70*	nt	?
Cc1ccc(NS(=O)(=O)c2ccc3c(c2)oc(=O)n3C)cc1F	nt	1%	?	-3%	nt
O=C(Nc1ccncc1)C1CCN(S(=O)(=O)c2cccs2)CC1	-10%[46.1 µM]	6%	1	11%	-12%
Nc1nc(Cl)nc2c1ncn2[C@@H]1O[C@H](COP(=O)(O)OP(=O)(O)OP(=O)(O)O)[C@H](O)[C@H]1O	44%	nt	nt	nt	nt
O=C(C1=C(O)C(=O)N(CCN2CCOCC2)[C@H]1c1cccnc1)c1cc2ccccc2o1	1%	nt	nt	nt	nt
COCCN(C(=O)CCC(=O)Nc1cc(C)on1)C(C(=O)NC(C)(C)C)c1ccccc1Cl (stereo unspecified)	9%	25%	-63*	21%	10%
COc1ccc(Cl)cc1Nc1nc(-c2sc(NC(=O)CC(C)C)nc2C)cs1	nt	-29%	-2	11µM*	nt
O=C(NN=C1C[C@@H](O)[C@H](O)[C@H]2[C@@H]3C(=O)N(c4cccc(Oc5ccccc5)c4)C(=O)[C@@H]3CC[C@H]12)OCc1ccccc1	4%[14.2 µM]	nt	nt	nt	?
CCOc1ccc(CN2CCCC(CNC(=O)c3ccc(F)cc3)C2)cc1CO (stereo unspecified)	nt	-20%	19	1%	nt
COc1ccc(N(C)S(=O)(=O)c2cccc(C(=O)OCC(=O)N3CC(C)CC(C)C3)c2)cc1 (stereo unspecified)	?	32µM*	-36	?	?
Cn1c(-[n+]2c(-c3ccccc3)cc(-c3ccccc3)cc2-c2ccccc2)nc2c([N+](=O)[O-])cccc21	?	-4%	-60*	?	?
Cc1ccc(NC(=O)CNc2cccc(Br)c2)cc1S(=O)(=O)N1CCOCC1	nt	-26%	-27	?	nt
CCC(=O)c1ccc(OCC(=O)OCC(=O)NC2CCCCCCC2)cc1	nt	-21%	4	14%	nt
CN1CCN(c2nc(Nc3ccc(F)cc3)nc(Nc3ccc(F)cc3)n2)CC1	nt	?	-25	?	nt
Cc1ccc(S(=O)(=O)CCC(=O)Nc2nc(-c3ccccn3)cs2)cc1	nt	?	?	13µM*	nt
O=C(Cn1cccc1C(=O)c1ccccc1)NCCC1=CCCCC1	-23%[14.2 µM]	15%	-64*	-2%	-2%
Cc1ccc(NC(=O)Cn2ncc(Cl)c(Cl)c2=O)cc1S(=O)(=O)N1CCCCC1	nt	28µM*	0	10µM*	nt
CC(C)Cn1c(C(C)C)nc([N+](=O)[O-])c1S(=O)(=O)c1ccc(F)cc1	?	16µM*	-72*	?	-25%
CC1CCC(C(=O)c2c(O)c3ccccc3oc2=O)CC1 (stereo unspecified)	3%	-8%	-100*	?	2%
SMILES	MARV entry inh	FMDV antiviral	HCMV inh	HCV inh	Lassa entry inh
COc1ccc(-c2csc(Nc3ccccn3)n2)cc1OC	?	-2%	21	8.9µM*	?
Cc1ccc(NC(=O)CN2C(=O)COc3ccc(S(=O)(=O)N4CCCC4)cc32)cc1C	3%[46.1 µM]	-14%	44	-12%	?
COc1ccc(C2/C=C\CN(C(=O)c3ccccc3)CC(=O)N2Cc2cccc(F)c2)cc1 (stereo unspecified)	nt	-1%	22	?	nt
CC(=O)c1c(C)[nH]c(C(=O)N2CCN(S(=O)(=O)c3ccc(C)cc3C)CC2)c1C	nt	-26%	8	-11%	nt
CCOC(=O)C1=CCN(S(=O)(=O)c2ccc(Br)cc2)C1c1ccc(C)cc1 (stereo unspecified)	nt	-33%	-23	nt	nt
O=C(CCCN1CCOCC1)c1ccc2c(c1)OCCO2	6%	nt	82	6%	1%
COCCCNc1ccn2nc(-c3ccccc3)cc2n1	nt	-42%	57	nt	nt

Assay outcomes from PubChem BioAssay.
